Key:
Assay in all cases: DAPPL (digital affinity profiling via proximity ligation, sequencing); 10 mM Tris-HCl pH 7.5, 50 mM NaCl, 1 mM DTT, 4% glycerol, room temperature, 30 min; GST-TFs on glutathione beads, 16-mer random dsDNA library, 0.1% formaldehyde crosslink after washing; high values mean tight binding
FEV = target: T1, FEV (Homo sapiens, UniProt Q99581 1-238); conditions: protein: recombinant; tags: N-terminal GST; dsDNA, one strand shown
T1 sequence: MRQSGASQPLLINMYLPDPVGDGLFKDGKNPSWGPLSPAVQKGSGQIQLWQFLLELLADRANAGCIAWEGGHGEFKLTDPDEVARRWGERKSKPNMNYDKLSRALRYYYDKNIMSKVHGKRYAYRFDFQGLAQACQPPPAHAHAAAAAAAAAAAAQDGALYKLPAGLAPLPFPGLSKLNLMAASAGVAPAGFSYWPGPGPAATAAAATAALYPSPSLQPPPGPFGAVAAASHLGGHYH
Outline: (§1)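 The binding signal reported is, for every hexamer, its read frequency for a factor over its read frequency for the tag-only sample. Reads came from pools of yeast-expressed, GST-fused human transcription factors on glutathione beads, barcoded with DNA and mixed with that sample, which were incubated with 200 nmole of a random double-stranded 16-mer DNA library in Tris/NaCl/DTT/glycerol buffer at room temperature for 30 min. After washing, the pools were crosslinked with 0.1% formaldehyde, proximity-ligated with BsaI/T4 ligase for 1 h at 37 °C, PCR-amplified and sequenced on an Illumina NextSeq500.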

ETV5 = ETV5 (Homo sapiens, UniProt P41161 1-510); conditions: protein: recombinant; tags: N-terminal GST; dsDNA, one strand shown
Sequence of ETV5 (P41161 whole entry): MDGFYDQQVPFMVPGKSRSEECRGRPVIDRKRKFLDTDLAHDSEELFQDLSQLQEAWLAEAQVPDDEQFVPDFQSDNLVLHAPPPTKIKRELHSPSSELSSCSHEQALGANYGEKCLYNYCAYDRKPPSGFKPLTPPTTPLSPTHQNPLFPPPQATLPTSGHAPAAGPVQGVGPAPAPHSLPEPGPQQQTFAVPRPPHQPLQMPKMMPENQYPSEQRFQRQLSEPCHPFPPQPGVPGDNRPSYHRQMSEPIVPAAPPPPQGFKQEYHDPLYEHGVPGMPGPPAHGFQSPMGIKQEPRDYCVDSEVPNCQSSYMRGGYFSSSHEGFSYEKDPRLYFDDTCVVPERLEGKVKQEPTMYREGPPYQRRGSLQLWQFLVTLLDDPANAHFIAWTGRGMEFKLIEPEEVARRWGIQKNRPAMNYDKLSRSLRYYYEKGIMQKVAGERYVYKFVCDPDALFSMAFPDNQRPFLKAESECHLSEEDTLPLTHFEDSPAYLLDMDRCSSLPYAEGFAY
Outline: as §1

HSF1 = HSF1 (Homo sapiens, UniProt Q00613 1-529); conditions: protein: recombinant; tags: N-terminal GST; chain copies: 3; dsDNA, one strand shown
Sequence of HSF1 (Q00613 whole entry): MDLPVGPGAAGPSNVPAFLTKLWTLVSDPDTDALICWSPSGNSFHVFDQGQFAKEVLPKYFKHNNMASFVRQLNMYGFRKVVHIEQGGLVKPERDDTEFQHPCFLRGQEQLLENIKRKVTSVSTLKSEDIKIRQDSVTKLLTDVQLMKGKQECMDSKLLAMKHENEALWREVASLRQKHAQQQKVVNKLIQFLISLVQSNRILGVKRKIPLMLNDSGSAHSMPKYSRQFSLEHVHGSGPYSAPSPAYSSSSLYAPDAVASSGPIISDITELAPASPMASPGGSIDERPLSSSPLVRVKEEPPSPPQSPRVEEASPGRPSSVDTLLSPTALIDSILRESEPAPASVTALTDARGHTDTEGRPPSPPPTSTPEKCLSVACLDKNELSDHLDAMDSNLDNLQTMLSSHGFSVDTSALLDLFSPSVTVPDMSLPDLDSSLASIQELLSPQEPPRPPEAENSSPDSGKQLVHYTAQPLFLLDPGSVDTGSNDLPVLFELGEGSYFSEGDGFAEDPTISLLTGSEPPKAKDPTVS
Outline: as §1

SPIC = target: T2, SPIC (Homo sapiens, UniProt Q8N5J4 1-248); conditions: protein: recombinant; tags: N-terminal GST; dsDNA, one strand shown
T2 sequence: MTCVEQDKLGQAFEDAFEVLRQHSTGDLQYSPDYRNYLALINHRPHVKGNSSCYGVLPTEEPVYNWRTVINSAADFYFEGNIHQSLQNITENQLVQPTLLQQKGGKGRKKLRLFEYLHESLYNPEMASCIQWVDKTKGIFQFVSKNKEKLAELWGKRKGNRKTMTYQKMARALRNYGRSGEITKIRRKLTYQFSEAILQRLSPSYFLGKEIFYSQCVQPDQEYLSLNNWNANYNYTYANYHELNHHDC
Outline: as §1

ELF4 = ELF4 (Homo sapiens, UniProt Q99607 1-663); conditions: protein: recombinant; tags: N-terminal GST; dsDNA, one strand shown
Sequence of ELF4 (Q99607 whole entry): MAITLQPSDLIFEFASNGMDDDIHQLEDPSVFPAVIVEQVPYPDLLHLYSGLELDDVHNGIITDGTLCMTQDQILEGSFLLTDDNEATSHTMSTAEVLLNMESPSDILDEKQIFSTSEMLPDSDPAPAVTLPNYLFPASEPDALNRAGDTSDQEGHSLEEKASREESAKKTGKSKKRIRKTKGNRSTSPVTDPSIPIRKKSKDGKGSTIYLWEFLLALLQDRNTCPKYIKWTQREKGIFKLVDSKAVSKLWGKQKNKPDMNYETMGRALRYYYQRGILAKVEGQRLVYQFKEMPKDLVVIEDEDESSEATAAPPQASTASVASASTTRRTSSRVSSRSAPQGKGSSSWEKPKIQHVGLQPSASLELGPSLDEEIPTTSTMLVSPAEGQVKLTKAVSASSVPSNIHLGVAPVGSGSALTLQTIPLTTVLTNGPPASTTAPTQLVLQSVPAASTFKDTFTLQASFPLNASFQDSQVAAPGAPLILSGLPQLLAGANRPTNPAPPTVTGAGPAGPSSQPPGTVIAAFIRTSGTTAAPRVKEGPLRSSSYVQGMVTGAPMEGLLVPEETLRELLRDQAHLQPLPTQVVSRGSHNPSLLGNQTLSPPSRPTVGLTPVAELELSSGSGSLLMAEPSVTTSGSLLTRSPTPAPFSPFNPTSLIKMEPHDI
Outline: as §1

ELK4 = target: T3, ELK4 (Homo sapiens, UniProt P28324-2 1-405); conditions: protein: recombinant; tags: N-terminal GST; dsDNA, one strand shown
T3 sequence: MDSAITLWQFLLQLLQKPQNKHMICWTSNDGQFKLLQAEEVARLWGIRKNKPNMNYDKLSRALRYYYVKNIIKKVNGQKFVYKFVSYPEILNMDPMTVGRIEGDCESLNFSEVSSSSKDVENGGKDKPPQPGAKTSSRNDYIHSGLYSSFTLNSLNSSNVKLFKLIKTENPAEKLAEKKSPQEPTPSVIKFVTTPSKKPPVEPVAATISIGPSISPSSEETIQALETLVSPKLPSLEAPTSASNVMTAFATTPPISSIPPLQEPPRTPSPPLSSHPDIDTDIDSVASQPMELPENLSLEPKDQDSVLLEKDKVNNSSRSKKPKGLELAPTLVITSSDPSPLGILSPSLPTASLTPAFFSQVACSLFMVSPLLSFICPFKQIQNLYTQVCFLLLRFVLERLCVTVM
Outline: as §1

ETV2 = target: T4, ETV2 (Homo sapiens, UniProt O00321 1-342); conditions: protein: recombinant; tags: N-terminal GST; dsDNA, one strand shown
T4 sequence: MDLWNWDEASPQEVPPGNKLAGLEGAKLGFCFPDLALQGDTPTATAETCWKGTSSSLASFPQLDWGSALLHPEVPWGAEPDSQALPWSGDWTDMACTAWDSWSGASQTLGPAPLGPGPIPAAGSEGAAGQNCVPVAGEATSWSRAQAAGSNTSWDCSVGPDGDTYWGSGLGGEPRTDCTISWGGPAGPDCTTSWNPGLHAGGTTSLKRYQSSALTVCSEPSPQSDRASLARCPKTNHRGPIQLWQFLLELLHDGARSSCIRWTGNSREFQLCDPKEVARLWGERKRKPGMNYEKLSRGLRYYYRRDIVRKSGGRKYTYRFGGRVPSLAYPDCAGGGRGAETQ
Outline: as §1

ELF3 = target: T5, ELF3 (Homo sapiens, UniProt P78545 1-371); conditions: protein: recombinant; tags: N-terminal GST; dsDNA, one strand shown
T5 sequence: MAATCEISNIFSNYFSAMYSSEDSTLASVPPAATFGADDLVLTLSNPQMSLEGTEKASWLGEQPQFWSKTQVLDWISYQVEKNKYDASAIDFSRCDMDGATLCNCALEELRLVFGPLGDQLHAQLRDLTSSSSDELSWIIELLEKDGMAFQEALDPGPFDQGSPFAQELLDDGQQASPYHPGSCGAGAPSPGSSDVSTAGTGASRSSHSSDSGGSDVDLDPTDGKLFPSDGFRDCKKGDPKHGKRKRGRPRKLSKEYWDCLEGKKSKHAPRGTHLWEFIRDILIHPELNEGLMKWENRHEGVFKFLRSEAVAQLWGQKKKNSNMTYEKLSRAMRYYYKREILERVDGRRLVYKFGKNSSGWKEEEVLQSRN
Outline: as §1

CRX = CRX (Homo sapiens, UniProt O43186 1-299); conditions: protein: recombinant; tags: N-terminal GST; dsDNA, one strand shown
Sequence of CRX (O43186 whole entry): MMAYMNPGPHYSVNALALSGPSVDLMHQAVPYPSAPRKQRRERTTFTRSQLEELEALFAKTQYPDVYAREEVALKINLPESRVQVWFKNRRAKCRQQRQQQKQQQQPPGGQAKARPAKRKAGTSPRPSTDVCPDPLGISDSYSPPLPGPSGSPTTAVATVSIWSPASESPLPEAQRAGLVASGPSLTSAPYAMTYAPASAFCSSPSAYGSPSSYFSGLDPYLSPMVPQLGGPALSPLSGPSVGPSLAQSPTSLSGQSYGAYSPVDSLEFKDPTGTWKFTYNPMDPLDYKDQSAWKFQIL
Outline: as §1

ETV1 = ETV1 (Homo sapiens, UniProt P50549 1-477); conditions: protein: recombinant; tags: N-terminal GST; dsDNA, one strand shown
Sequence of ETV1 (P50549 whole entry): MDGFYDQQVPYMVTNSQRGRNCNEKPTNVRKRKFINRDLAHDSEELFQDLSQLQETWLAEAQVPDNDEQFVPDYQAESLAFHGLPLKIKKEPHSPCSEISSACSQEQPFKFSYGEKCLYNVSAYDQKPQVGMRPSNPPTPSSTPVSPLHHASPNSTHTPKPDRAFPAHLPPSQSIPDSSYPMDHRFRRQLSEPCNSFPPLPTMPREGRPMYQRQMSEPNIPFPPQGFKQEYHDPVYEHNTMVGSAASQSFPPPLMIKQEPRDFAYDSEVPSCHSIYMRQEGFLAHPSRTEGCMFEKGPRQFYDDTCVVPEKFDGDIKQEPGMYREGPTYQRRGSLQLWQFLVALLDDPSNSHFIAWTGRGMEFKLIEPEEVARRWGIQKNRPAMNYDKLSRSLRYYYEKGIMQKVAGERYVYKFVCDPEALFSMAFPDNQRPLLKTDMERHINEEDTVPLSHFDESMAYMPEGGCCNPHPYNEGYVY
Outline: as §1

ERF = target: T6, ERF (Homo sapiens, UniProt P50548 1-548); conditions: protein: recombinant; tags: N-terminal GST; dsDNA, one strand shown
T6 sequence: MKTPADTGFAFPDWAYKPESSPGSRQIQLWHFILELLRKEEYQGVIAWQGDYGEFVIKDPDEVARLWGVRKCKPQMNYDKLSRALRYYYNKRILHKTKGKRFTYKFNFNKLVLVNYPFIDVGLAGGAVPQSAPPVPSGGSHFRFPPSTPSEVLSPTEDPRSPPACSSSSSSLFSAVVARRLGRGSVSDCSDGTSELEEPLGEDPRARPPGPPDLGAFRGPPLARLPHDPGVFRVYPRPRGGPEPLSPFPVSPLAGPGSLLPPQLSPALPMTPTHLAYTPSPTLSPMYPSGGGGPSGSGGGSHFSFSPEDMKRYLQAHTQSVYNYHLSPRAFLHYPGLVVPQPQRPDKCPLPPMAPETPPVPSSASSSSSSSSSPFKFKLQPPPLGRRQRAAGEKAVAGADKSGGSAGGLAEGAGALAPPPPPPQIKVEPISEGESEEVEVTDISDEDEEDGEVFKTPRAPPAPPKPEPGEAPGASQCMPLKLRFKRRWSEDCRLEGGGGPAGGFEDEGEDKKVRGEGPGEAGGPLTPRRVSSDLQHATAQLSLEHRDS
Outline: as §1

ETV3L = target: T7, ETV3L (Homo sapiens, UniProt Q6ZN32 1-361); conditions: protein: recombinant; tags: N-terminal GST; dsDNA, one strand shown
T7 sequence: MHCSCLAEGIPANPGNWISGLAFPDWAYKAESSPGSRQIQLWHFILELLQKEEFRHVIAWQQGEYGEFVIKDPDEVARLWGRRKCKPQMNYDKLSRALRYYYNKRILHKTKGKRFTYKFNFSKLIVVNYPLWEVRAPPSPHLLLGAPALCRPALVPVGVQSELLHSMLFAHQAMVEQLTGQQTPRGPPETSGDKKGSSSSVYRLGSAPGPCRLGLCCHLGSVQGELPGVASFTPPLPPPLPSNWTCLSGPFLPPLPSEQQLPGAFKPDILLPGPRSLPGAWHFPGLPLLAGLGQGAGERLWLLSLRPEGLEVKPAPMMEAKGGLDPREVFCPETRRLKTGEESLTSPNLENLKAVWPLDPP
Outline: as §1

ETS2 = target: T8, ETS2 (Homo sapiens, UniProt P15036 1-469); conditions: protein: recombinant; tags: N-terminal GST; dsDNA, one strand shown
T8 sequence: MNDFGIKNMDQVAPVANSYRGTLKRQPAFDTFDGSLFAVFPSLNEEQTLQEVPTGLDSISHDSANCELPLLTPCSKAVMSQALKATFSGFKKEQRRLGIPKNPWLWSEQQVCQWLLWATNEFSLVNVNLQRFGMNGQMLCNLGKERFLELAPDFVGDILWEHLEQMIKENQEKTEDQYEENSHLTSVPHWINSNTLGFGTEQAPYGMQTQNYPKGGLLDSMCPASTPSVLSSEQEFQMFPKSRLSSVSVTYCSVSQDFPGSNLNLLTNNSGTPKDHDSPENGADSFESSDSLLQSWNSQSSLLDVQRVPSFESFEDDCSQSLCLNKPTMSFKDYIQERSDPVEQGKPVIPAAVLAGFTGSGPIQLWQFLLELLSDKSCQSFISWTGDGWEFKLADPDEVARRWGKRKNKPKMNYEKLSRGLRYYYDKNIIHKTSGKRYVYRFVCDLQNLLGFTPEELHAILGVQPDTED
Outline: as §1

SPDEF = target: T9, SPDEF (Homo sapiens, UniProt O95238 1-335); conditions: protein: recombinant; tags: N-terminal GST; dsDNA, one strand shown
T9 sequence: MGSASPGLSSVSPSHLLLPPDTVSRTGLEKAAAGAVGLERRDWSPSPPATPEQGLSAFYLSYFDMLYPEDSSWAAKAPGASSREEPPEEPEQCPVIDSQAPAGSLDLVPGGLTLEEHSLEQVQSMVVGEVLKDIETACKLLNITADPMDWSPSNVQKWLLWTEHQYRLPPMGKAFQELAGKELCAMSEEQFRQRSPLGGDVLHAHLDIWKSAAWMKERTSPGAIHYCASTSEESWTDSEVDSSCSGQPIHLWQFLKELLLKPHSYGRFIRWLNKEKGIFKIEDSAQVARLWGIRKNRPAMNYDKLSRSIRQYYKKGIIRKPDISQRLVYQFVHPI
Outline: as §1

ETV7 = target: T10, ETV7 (Homo sapiens, UniProt Q9Y603 1-341); conditions: protein: recombinant; tags: N-terminal GST; dsDNA, one strand shown
T10 sequence: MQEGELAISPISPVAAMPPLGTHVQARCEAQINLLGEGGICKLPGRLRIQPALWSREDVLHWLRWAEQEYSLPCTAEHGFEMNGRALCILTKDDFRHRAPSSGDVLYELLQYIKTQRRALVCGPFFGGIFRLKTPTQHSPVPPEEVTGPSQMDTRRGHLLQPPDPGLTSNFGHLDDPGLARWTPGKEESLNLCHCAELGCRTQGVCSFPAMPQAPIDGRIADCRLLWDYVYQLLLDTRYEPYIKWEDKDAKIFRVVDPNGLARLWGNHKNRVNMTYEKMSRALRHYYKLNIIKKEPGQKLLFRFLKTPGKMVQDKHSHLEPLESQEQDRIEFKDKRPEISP
Outline: as §1

ELF5 = target: T11, ELF5 (Homo sapiens, UniProt Q9UKW6-2 1-255); conditions: protein: recombinant; tags: N-terminal GST; dsDNA, one strand shown
T11 sequence: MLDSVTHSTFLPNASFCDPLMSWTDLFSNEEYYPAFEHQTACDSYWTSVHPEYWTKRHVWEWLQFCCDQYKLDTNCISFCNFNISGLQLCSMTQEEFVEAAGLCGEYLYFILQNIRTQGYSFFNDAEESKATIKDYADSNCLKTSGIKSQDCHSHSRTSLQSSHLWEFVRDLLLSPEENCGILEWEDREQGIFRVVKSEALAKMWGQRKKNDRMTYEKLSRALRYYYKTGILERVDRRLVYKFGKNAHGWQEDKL
Outline: as §1

ETV3 = target: T12, ETV3 (Homo sapiens, UniProt P41162-2 1-143); conditions: protein: recombinant; tags: N-terminal GST; dsDNA, one strand shown
T12 sequence: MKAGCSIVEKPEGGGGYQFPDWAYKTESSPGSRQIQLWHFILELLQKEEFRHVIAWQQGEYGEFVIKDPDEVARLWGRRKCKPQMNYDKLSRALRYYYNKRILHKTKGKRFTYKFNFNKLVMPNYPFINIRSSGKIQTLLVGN
Outline: as §1

ETV6 = ETV6 (Homo sapiens, UniProt P41212 1-452); conditions: protein: recombinant; tags: N-terminal GST; dsDNA, one strand shown
Sequence of ETV6 (P41212 whole entry): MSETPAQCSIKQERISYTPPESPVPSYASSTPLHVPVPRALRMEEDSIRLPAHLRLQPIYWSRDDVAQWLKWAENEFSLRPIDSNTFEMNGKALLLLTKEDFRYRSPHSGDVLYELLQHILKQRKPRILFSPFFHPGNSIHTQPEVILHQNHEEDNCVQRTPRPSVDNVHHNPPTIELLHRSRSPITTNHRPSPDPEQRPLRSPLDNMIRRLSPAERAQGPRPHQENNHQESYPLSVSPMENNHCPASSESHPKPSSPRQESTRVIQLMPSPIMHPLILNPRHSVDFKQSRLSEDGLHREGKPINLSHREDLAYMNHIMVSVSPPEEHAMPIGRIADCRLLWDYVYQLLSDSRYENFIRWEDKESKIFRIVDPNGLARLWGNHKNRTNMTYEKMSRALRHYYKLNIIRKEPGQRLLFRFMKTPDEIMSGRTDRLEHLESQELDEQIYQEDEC
Outline: as §1

## TAGTGG
FEV
  binding signal: 1.21 fold enrichment (6-mer frequency, TF over GST control)
ETV5
  binding signal: 1.11 fold enrichment (6-mer frequency, TF over GST control)
HSF1
  binding signal: 1.33 fold enrichment (6-mer frequency, TF over GST control)
SPIC
  binding signal: 1.24 fold enrichment (6-mer frequency, TF over GST control)
ELF4
  binding signal: 1.15 fold enrichment (6-mer frequency, TF over GST control)
ELK4
  binding signal: 1.37 fold enrichment (6-mer frequency, TF over GST control)
ETV2
  binding signal: 1.15 fold enrichment (6-mer frequency, TF over GST control)
ELF3
  binding signal: 1.1 fold enrichment (6-mer frequency, TF over GST control)
CRX
  binding signal: 1.52 fold enrichment (6-mer frequency, TF over GST control)
ETV1
  binding signal: 1.14 fold enrichment (6-mer frequency, TF over GST control)
ERF
  binding signal: 1.18 fold enrichment (6-mer frequency, TF over GST control)
ETV3L
  binding signal: 1.15 fold enrichment (6-mer frequency, TF over GST control)
ETS2
  binding signal: 1.28 fold enrichment (6-mer frequency, TF over GST control)
SPDEF
  binding signal: 1.1 fold enrichment (6-mer frequency, TF over GST control)
ETV7
  binding signal: 1.17 fold enrichment (6-mer frequency, TF over GST control)
ELF5
  binding signal: 1.12 fold enrichment (6-mer frequency, TF over GST control)
ETV3
  binding signal: 1.1 fold enrichment (6-mer frequency, TF over GST control)
ETV6
  binding signal: 1.16 fold enrichment (6-mer frequency, TF over GST control)

— PMC7862700, “An all-to-all approach to the identification of sequence-specific readers for epigenetic DNA modifications on cytosine”
